# UbGFP stabilizer: Ubiquitin-GFP Assay. 67,000 tested, under 10 active. AID 526, 2006. Ubiquitin-GFP reporter cells, proteasome inhibition, GFP fluorescence; response scale: untreated = 0%, 10 µM MG-132 = 100%. Potency, µM (top dose mostly 45.9 µM), actives largely listed as activators; active means well fitted activation curve with a large enough effect, not every such curve was filed as active; inconclusive means small, poorly fitted or top-dose-only effect, or another doubt; inactive means no such curve, though single readings can be large or run the other way
#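 Proteasome blockade was scored as a rise in GFP-expressing U2OS cells carrying a ubiquitin(G76V)-GFP construct, imaged after 4 hr compound treatment at 37 °C across a 46 uM–2.9 nM series.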
# Bst PK mod: Pyruvate Kinase; purified pyruvate kinase, luminescence ATP production; ribose 5-phosphate activator present at AC10; Potency, µM; actives 1.2% (n = 51,000); AID 361, 2006; in the data active means potency below about 11 µM; inconclusive means mostly about 12 µM to 25 µM;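 the screen sought inhibitors and activators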
# USP2a inhib: qHTS Assay for Inhibitors of Ubiquitin-specific Protease USP2a; Ubiquitin carboxyl-terminal hydrolase 2 (Homo sapiens), O75604; USP2a enzymatic assay, qHTS inhibition; Potency, µM (series often up to 38.3 µM), most hits filed as inhibitors; actives 0.1% (n = 60,000); AID 927, 2007; further: nearly all actives have a fitted effect of over 60% in size
# Target sequence (O75604 whole entry, looked up): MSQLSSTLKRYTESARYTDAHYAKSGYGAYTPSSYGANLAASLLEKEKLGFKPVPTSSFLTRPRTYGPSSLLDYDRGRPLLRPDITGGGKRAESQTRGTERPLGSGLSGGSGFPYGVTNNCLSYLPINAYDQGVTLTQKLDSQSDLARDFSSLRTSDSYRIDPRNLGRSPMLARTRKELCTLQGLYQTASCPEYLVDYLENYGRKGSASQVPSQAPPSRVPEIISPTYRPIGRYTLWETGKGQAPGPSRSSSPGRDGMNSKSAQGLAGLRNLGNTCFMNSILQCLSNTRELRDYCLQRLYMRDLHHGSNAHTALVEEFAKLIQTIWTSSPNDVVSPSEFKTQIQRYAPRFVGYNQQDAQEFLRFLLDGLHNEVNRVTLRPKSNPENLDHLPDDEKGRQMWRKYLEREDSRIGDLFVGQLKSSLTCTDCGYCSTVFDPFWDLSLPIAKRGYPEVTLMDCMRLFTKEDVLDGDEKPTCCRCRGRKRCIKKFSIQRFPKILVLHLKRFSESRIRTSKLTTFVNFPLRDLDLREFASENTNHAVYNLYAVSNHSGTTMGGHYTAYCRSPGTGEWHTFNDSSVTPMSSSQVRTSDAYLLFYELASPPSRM
#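 Inhibition is measured in a cell-free coupled assay with 20 nM USP2 core, 20 nM Ub-PLA2 and 20 uM NBD C6-HPC, 2.5 h incubation. Activity normalized to NEM control.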
# HBB splice mod: qHTS Assay for Modulators of Hemoglobin Beta Chain Splicing | HBB splicing reporter cell assay, activation; EGFP reporter with mutant IVS2-654 intron; response scale: normalised to 500 nM splice-correcting PNA | Potency, µM (top dose mostly 46.1 µM), usual class: activators | actives 0.06% (n = 65,000) | AID 925, 2007
#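 HeLa cells stably expressing EGFP interrupted by mutant beta-globin intron 2 (IVS2-654), 500/well in 2% FCS. Treated with compound for 2 days at 37C. Splicing correction scored as total well GFP intensity (488 nm excitation, 500-520 nm emission); 500 nM antisense PNA served as control.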
# Hsp90 Hop PPI: qHTS Assay for Disrupters of an Hsp90 Co-Chaperone Interaction | Hsp90 C-terminal peptide / TPR2A (Hop) interaction, human | AlphaScreen TPR2A-His6 binding biotin-Hsp90 C-terminal peptide | Potency, µM (highest dose often 57 µM) | actives 0.44% (n = 71,000); active means well fitted curve in either direction with a large enough effect; inconclusive means small, poorly fitted or top-dose-only effect, or another doubt
# GFP derepression: qHTS Assay for Epigenetic Modulators. mouse C127i GFP locus derepression, cytometry, 30 h. Potency, µM (highest dose often 46.1 µM). actives 0.09% (n = 68,000)
#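 Murine C127i mammary cells carrying a silenced, stably integrated CMV-driven GFP reporter were treated with compound for 30 hours at 37 C. After PBS washes, GFP-positive cells were counted by laser-scanning microplate cytometry.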
# Hits are given with their value; - = inactive; ? = inconclusive; . = not tested or not shown; [ ] = remark or other dose. The list is not random: actives were taken first. Their share in the collection is about 1.3%. Unless noted, the call rests on the fitted dose curve; in most records, active means well fitted curve in the direction sought with a large enough effect; inconclusive means small, poorly fitted or top-dose-only effect, or another doubt; inactive means no such curve, though single readings can be large; an effect the other way counts as inactive or inconclusive.
SMILES,UbGFP stabilizer,Bst PK mod,USP2a inhib,HBB splice mod,Hsp90 Hop PPI,GFP derepression
Oc1cc(O)cc(/C=C\c2ccc(O)c(O)c2)c1,-,.,-,-,?,-
CC1=C(/C=C/C(C)=C/C=C/C(C)=C/C=O)C(C)(C)CCC1,.,.,.,-,-,.
COc1cccc(Cn2c(=O)c(-c3cccs3)nc3cnc(Nc4cccc(OC)c4)nc32)c1,-,.,-,10µM,7.9µM,-[9.22 µM]
Oc1ccc(CN2CCCc3ccccc32)c2cccnc12,-,-,-,-,3.2µM,-
CC(C)(C)c1onc(OCP(=O)(O)O)c1C[C@@H](N)C(=O)O,-,.,-,-,-,-
C[C@H](O)[C@H](O)[C@@H](O)c1cnc2nc(N)[nH]c(=O)c2n1,-,.,.,.,-,-[9.22 µM]
N#Cc1nc(-c2ccc(OCc3ccccc3)cc2)oc1N1CCC(C(N)=O)CC1,-,4.9,-,-[0.369 µM],-,-
CN(C)c1ncc2nc(-c3cccs3)c(=O)n(Cc3cccs3)c2n1,-,.,-,?,-,-[9.22 µM]
CCOC(=O)c1[nH]cnc1C(=O)Nc1ccccn1,-,.,-,-[9.22 µM],-,-
COc1ccc2nc(N3CCC(C)CC3)c(C#N)cc2c1,-,.,.,-,25µM,-
CC(=O)c1c(O)c(C)c(O)c2c1OC1=CC(=O)[C@H](C(C)=O)C(=O)[C@]12C,-,.,.,.,-,-[9.22 µM]
CCCCc1ccc(-c2ccc(C)cc2O)nc1,-,9.8,-,.,?,-
CC1=CC(=O)c2ccccc2C1=O,-,.,?,13µM,-,-
CN(C)C=C1C(=O)c2ccccc2C1=O,.,-,.,.,.,-
CCOC(=O)c1c2c(n3ccccc13)C(=O)c1ccccc1C2=O,-[9.17 µM],.,.,3.2µM,-[11 µM],-[9.22 µM]
c1ccc(Cn2c(-c3ccco3)nc3nc4ccccc4nc32)cc1,-,-,-,-,-,-
O=C(O)c1cc(-c2ccc3cc4c(cc3c2)OCO4)nc2ccccc12,-[9.17 µM],.,.,-[9.22 µM],-[11 µM],-[9.22 µM]
Cc1cc2nn(-c3ccccc3)nc2cc1NC(=O)c1cccs1,-,2.3,-,.,-,-
Cc1cc(C(=O)OCC(=O)Nc2cc(C)on2)c2ccccc2n1,-,-,-,-,-,-
O=C1O/C(=C\Br)CC[C@@H]1c1cccc2ccccc12,-,.,-,-,-,-
CCNc1nc(NCC)n2c(SCc3nc4ccccc4c(=O)[nH]3)nnc2n1,-,7,-,-,-,-
CCOC(=O)C1CCN(c2nc3cc(OC)ccc3cc2C#N)CC1,-,-,-,.,25µM,-
COc1ccc(-n2nc3cc(C)c(NC(=O)c4cccnc4)cc3n2)cc1,-,9.6,-,-,-,-
Cc1nc(-c2coc3cc(OCC(=O)O)ccc3c2=O)cs1,.,9.6,.,.,.,-
COc1ccc(NC(=O)c2cc(-c3ccc(O)cc3)on2)cc1OC,-,.,.,-,-,-
SMILES,UbGFP stabilizer,Bst PK mod,USP2a inhib,HBB splice mod,Hsp90 Hop PPI,GFP derepression
CN(C)c1ncc2nc(-c3cccs3)c(=O)n(C3CC3)c2n1,-,.,-,-,4µM,-[9.22 µM]
O=C(/C=C\c1ccc(O)c(O)c1)O[C@H]1C[C@@](O)(C(=O)O)C[C@H](O)[C@@H]1O,-,.,.,.,-,-[9.22 µM]
CSc1nc2sc3c(c2c2nnnn12)CCCC3,.,-,.,.,.,-
COc1cc(/C=N/O)ccc1OCc1ccc(C(=O)O)cc1,.,0.39,.,.,.,-
COc1ccc(C(=O)Cn2nnc(-c3cccs3)n2)cc1,-,.,-,.,-,-
O=c1c(-c2cccs2)nc2cnc(Oc3ccccc3)nc2n1C1CC1,-,.,-,-,20µM,-[9.22 µM]
COc1ccc(-n2nc3cc(C)c(NC(=O)CC(C)C)cc3n2)cc1,-[9.17 µM],.,-[7.66 µM],-[0.0738 µM],-[11 µM],-
COc1ccc(C(=O)Cn2nnc(-c3ccccc3-n3cnnn3)n2)cc1,-,4.2,-,-,-,-
CC[C@@H]1[C@H]2CCCCN3[C@@H]2[C@@H](C[C@H]3[C@@H]2C[C@H](C)C(=O)O2)[C@@H]2[C@H]1OC(=O)[C@H]2C,-,.,.,.,-,-[9.22 µM]
COc1ccc(-c2coc3cc(O)ccc3c2=O)cc1,-,.,-,.,-,-[9.22 µM]
CN(C)c1ccc(NC(=O)c2sc(SCC(=O)Nc3nccs3)nc2N)cc1,.,10,.,.,.,-
O=c1c(-c2ccccc2)nc2cnc(Oc3ccccc3)nc2n1C1CC1,-,.,-,-,-,-[9.22 µM]
Cc1ccc2ccc3cccc4ccc1c2c34,.,.,.,-,40µM,.
CC(C)[N+]1(C)C2CCC1CC(OC(=O)C(CO)c1ccccc1)C2 (stereo not given),.,.,-,.,.,.
COc1ccccc1Cn1c(-c2ccco2)nc2nc3ccccc3nc21,-,-,-,-,-,13µM
CCCCC[C@H](CC(=O)NO)C(=O)N[C@@H](C(=O)N1CCC[C@H]1CO)C(C)C,-,.,-,-,?,-
COc1ccc(Nc2ncc3nc(-c4cccs4)c(=O)n(Cc4cccc(OC)c4)c3n2)cc1,-,.,-,?,-,?
COc1ccc(NC(=O)N2CCCC3(CCN(C(C)=O)CC3)C2)cc1,-,.,-,-,-,-[9.22 µM]
O=C(Nc1nc2ccccc2[nH]1)c1ccc(F)cc1,-,3.1,-,-[1.84 µM],-,-
O=C1C(=O)c2ccccc2C(O)=C1C(CCc1ccccc1)C1=C(O)c2ccccc2C(=O)C1=O,-[9.17 µM],.,.,-[9.22 µM],-[11 µM],-[9.22 µM]
Cc1ccc(C(=O)Cn2nnc(-c3ccccc3-n3cnnn3)n2)cc1,-,4.7,-,.,?,-
COc1ccc(N2CCN(c3oc(COc4ccc(Cl)cc4)nc3C#N)CC2)cc1,.,-,.,.,.,-
N#Cc1cc2c(nc1SCc1nc3ccccc3[nH]1)CCC2,.,6,-,-[0.369 µM],-,-
NC(=O)c1ncn([C@@H]2O[C@@H](CO)[C@@H](O)[C@H]2O)n1,-,.,.,-,-,-
COc1ccc2c(=O)c(-c3nc(C)cs3)coc2c1,.,4.1,.,.,.,-
CC[C@@H]1OC(=O)[C@@H](C)[C@H](O[C@@H]2C[C@@](C)(OC)[C@@H](O)[C@H](C)O2)[C@H](C)[C@H](O[C@@H]2O[C@@H](C)C[C@@H](N(C)C)[C@H]2O)[C@@](C)(O)C[C@H](C)C(=O)[C@@H](C)[C@H](O)[C@@]1(C)O,-,.,.,.,-,-[9.22 µM]
Cc1cc(NC(c2cccnc2)c2ccc3cccnc3c2O)no1 (stereo not given),-,-,-,-,4µM,-
Cc1ccc(-c2cc(C(=O)N3CCCC3)no2)cc1,-,7.9,-,-,-,-
COC(=O)c1cc(-c2ccc3c(c2)OCO3)nc2ccccc12,-,.,-,-[9.22 µM],25µM,-
CO[C@@H]1/C=C\O[C@]2(C)Oc3c(C)c(O)c4c(O)c(c(/C=N\N5CCN(C)CC5)c(O)c4c3C2=O)NC(=O)/C(C)=C\C=C/[C@H](C)[C@H](O)[C@H](C)[C@H](O)[C@H](C)[C@H](OC(C)=O)[C@@H]1C,-,.,.,.,-,-[9.22 µM]

# Bioassay records from PubChem.
